In ChEMBL document CHEMBL4513216, “Probing the Open Global Health Chemical Diversity Library for Multistage-Active Starting Points for Next-Generation Antimalarials” (ACS Infect Dis, 2020):
The whole screen tested about 69,000 compounds, of which about 8,600 (12%) showed an effect of 50% or more. Many of the other results were omitted from the sample, so strong results are more common in it than they were.

Each compound was assayed on Plasmodium berghei (assay: Screen against P. berghei liver stage (PbLuc), transformed with Luciferase, at 10uM). Details: tested at 10 uM.
Assay type: functional, HepG2

SMILES	INHIBITION [%]
O=C(CNC(=O)N1CCc2c([nH]c3ccc(Cl)cc23)C1)NCCCO	4.25
Cc1cc(CCC(=O)NCc2nccn2C)ccc1Br	46.1
Cc1nc(CO[C@H]2CN(C(=O)c3cccnc3)[C@@H]3COC[C@H]23)cs1	51.2
Cn1ccc2ccc(C(=O)N3CC[C@@]4(O)CCCC[C@H]4C3)cc21	18.3
CCc1ccc(NC(=O)CC2Cn3ncnc3NC2=O)cc1 (stereo not given)	-4.76
CCc1ocnc1C(=O)N1CCC2(CCCN(CC(C)(C)C)C2=O)C1 (stereo not given)	32.2
Cc1ccc(C(NCC(=O)N2CCNC(=O)C2)C(F)(F)F)cc1 (stereo not given)	18.3
CC(=O)Nc1ccc(S(=O)(=O)NC(=O)CCC2CCCO2)cc1 (stereo not given)	57.2
Cn1c(CN2CCCC2)nnc1C1CCCN(C(=O)CN2CCCC2)C1 (stereo not given)	21.2
CCC[C@H]1CN(Cc2cc(C#N)n(C)c2C)C[C@@H]1N(C)C	73.6
CN(C)c1ccc(C(=O)NCc2cccnc2-n2cncn2)cc1F	52.6
Cc1ccc(CC(=O)N2CCCC(c3n[nH]c4nccnc34)C2)cc1 (stereo not given)	44.8
Cc1cc(C(=O)NCC2(C(N)=O)CCOCC2)nn1C(C)(C)C	0.705
Brc1cnc(NCc2ccccc2N2CCOCC2)nc1	-31.7
Cc1noc(NCc2cn(C)nc2-c2cccnc2)n1	41.5
CN1CC(=O)N(c2ccccc2)CC12CCN(C(=O)c1cccs1)C2 (stereo not given)	17.1
Cc1nnc(N2CCOC(C)(C(=O)NC3CCCC3)C2)c2ccccc12 (stereo not given)	4.41
COc1ncc(C(=O)N(Cc2cnn(C)c2)C(C)C)cn1	22
CCN1CCC2(CC1)CC(CC(=O)N(C)C)c1ccc(F)cc12 (stereo not given)	53
Cc1cccnc1CCNCC1(O)CCCN(CC2CCCCC2)C1=O (stereo not given)	25.8
Cc1cnn(CC2CCCCN2C(=O)Cc2ccc(C#N)cc2)c1 (stereo not given)	2.97
CC1(C)CN=C(N2CCN(CC3CCCCO3)CC2)S1 (stereo not given)	27.6
NC(=O)CN1CCC(c2noc3cc(F)ccc23)CC1	18.7
CC(C)c1nc(-c2cc(C(=O)NCCN(C)C)c3ccccn23)cs1	-2.41
COCc1ccc(CNc2cncc(-n3cccn3)n2)cc1	-21.9

SMILES	INHIBITION [%]
Cn1c(=O)oc2ccc(S(=O)(=O)N3CCC(c4ccccc4)C3)cc21 (stereo not given)	-5.26
CCn1ncnc1CN1CCC(CNC(=O)c2cccc(C)n2)C1 (stereo not given)	15.4
O=S1(=O)COCCN1Cc1ccc(Cl)c(Cl)c1	-12.5
O=C(Nc1nc(-c2ccccc2)ns1)N1CCC(F)CC1	-47
COCCN1C(=O)c2ccc(C(=O)NCCc3c[nH]cn3)cc2C1=O	68.4
Cc1cc(C)cc(CN2CCN(Cc3ccc4nonc4c3)CC2=O)c1	37.6
CN(Cc1ccco1)c1ccc(C(=O)NCCCc2ccccn2)cn1	58.2
CNC(=O)c1nc(COc2ccc3c(c2)OCO3)no1	53.7
Cc1ccc(CN(CC(=O)NCC2CCOC2)c2ccc(F)cc2)o1 (stereo not given)	7.39
COc1cc(C)nc(N2CCN(C(=O)CN(C)C3CC3)CC2)n1	-3.18
Cc1nc(C2CCCN(C(=O)c3cccc4c3OCCO4)C2)no1 (stereo not given)	15.3
Cc1cc2n(n1)CCN(c1nc(N)nc3c1CCNCC3)C2	12.1
OCCOCc1nnn2c1CN(c1ncccn1)CCC2	43.8
Brc1cccc(-c2noc(C3COCCO3)n2)c1 (stereo not given)	-99.3
CCNC(=O)N1CC2=CC(C)(C)COc3ccc(OC)c(c32)C1	22.2
COCCN(CCOC)S(=O)(=O)N(C)Cc1ccncc1	56
COc1ccc(CNC(C)Cn2cccn2)cc1OC (stereo not given)	27.8
COc1c(C2CCCN2Cc2nccn2C)c(C)nn1C (stereo not given)	22.8
Cc1cc(C)n(NC(=O)c2ccccc2F)c(=O)c1	47.1
CCn1ncc(CN2CCCC(n3c(=O)oc4ccccc43)C2)c1C (stereo not given)	4.7
COCc1nn(C(C)C)c2c1CCN(Cc1ccc(C)s1)C2	-6.53
CCCc1n[nH]c(C2CN(C(=O)c3n[nH]c4ccccc34)CCO2)n1 (stereo not given)	21
COc1ccc(-c2cc(N)on2)cc1OC	26.3
Fc1ccccc1OCCc1cc(C2CNCCO2)n[nH]1 (stereo not given)	32.8
Cc1c(C(=O)N2CCN(C)[C@@H]3CS(=O)(=O)C[C@@H]32)[nH]c2ccc(F)cc12	43
